{
  "source": "paper PMC11062922",
  "about": "(Nature Chemical Biology, 2023)",
  "key": {"GAK": {"tested_on": "GAK", "details": "read-out: apparent Kd, n = 1"}, "IKBKE": {"tested_on": "IKBKE", "details": "read-out: apparent Kd, n = 1"}},
  "note": "Read-outs that look alike come from different tables or passages of the source.",
  "data": [
    {"substance": "Lestaurtinib", "values": [
      {"measurement": "potency estimated from few doses", "setting": "GAK; compound concentrations:100 nM and 1000 nM (sheet 'Lestaurtinib' of Supplementary Table 1),run:Lestaurtinib_02566_R1,Plate:MR014", "result": 580, "unit": "nM"},
      {"measurement": "potency estimated from few doses", "setting": "GAK; compound concentrations:100 nM and 1000 nM (sheet 'Lestaurtinib' of Supplementary Table 1),run:Lestaurtinib_02566_R3,Plate:MR014", "result": 806, "unit": "nM"},
      {"measurement": "potency estimated from few doses", "setting": "GAK; compound concentrations:100 nM and 1000 nM (sheet 'Lestaurtinib' of Supplementary Table 1),run:Lestaurtinib_02572_R1,Plate:MR015", "result": 486, "unit": "nM"},
      {"measurement": "potency estimated from few doses", "setting": "GAK; compound concentrations:100 nM and 1000 nM (sheet 'Lestaurtinib' of Supplementary Table 1),run:Lestaurtinib_02572_R3,Plate:MR015", "result": 627, "unit": "nM"},
      {"measurement": "potency estimated from few doses", "setting": "GAK; compound concentrations:100 nM and 1000 nM (sheet 'Lestaurtinib' of Supplementary Table 1),run:Lestaurtinib_02577_R1,Plate:MR016", "result": 484, "unit": "nM"},
      {"measurement": "potency estimated from few doses", "setting": "GAK; compound concentrations:100 nM and 1000 nM (sheet 'Lestaurtinib' of Supplementary Table 1),run:Lestaurtinib_02577_R3,Plate:MR016", "result": 574, "unit": "nM"},
      {"measurement": "potency estimated from few doses", "setting": "GAK; compound concentrations:100 nM and 1000 nM (sheet 'Lestaurtinib' of Supplementary Table 1),run:Lestaurtinib_02584_R1,Plate:MR017", "result": 641, "unit": "nM"},
      {"measurement": "potency estimated from few doses", "setting": "GAK; compound concentrations:100 nM and 1000 nM (sheet 'Lestaurtinib' of Supplementary Table 1),run:Lestaurtinib_02584_R2,Plate:MR017", "result": 628, "unit": "nM"},
      {"measurement": "potency estimated from few doses", "setting": "GAK; compound concentrations:100 nM and 1000 nM (sheet 'Lestaurtinib' of Supplementary Table 1),run:Lestaurtinib_02601_R1,Plate:MR018", "result": 786, "unit": "nM"},
      {"measurement": "potency estimated from few doses", "setting": "GAK; compound concentrations:100 nM and 1000 nM (sheet 'Lestaurtinib' of Supplementary Table 1),run:Lestaurtinib_02601_R2,Plate:MR018", "result": 761, "unit": "nM"},
      {"measurement": "potency estimated from few doses", "setting": "GAK; compound concentrations:100 nM and 1000 nM (sheet 'Lestaurtinib' of Supplementary Table 1),run:Lestaurtinib_02601_R3,Plate:MR018", "result": 56, "unit": "nM"},
      {"measurement": "potency estimated from few doses", "setting": "GAK; compound concentrations:100 nM and 1000 nM (sheet 'Lestaurtinib' of Supplementary Table 1),run:Lestaurtinib_02606_R1,Plate:MR019", "result": 646, "unit": "nM"},
      {"measurement": "potency estimated from few doses", "setting": "GAK; compound concentrations:100 nM and 1000 nM (sheet 'Lestaurtinib' of Supplementary Table 1),run:Lestaurtinib_02606_R2,Plate:MR019", "result": 729, "unit": "nM"},
      {"measurement": "potency estimated from few doses", "setting": "GAK; compound concentrations:100 nM and 1000 nM (sheet 'Lestaurtinib' of Supplementary Table 1),run:Lestaurtinib_02624_R1,Plate:MR020", "result": 818, "unit": "nM"},
      {"measurement": "potency estimated from few doses", "setting": "GAK; compound concentrations:100 nM and 1000 nM (sheet 'Lestaurtinib' of Supplementary Table 1),run:Lestaurtinib_02624_R2,Plate:MR020", "result": 627, "unit": "nM"},
      {"measurement": "potency estimated from few doses", "setting": "GAK; compound concentrations:100 nM and 1000 nM (sheet 'Lestaurtinib' of Supplementary Table 1),run:Lestaurtinib_02624_R3,Plate:MR020", "result": 770, "unit": "nM"},
      {"measurement": "potency estimated from few doses", "setting": "GAK; compound concentrations:100 nM and 1000 nM (sheet 'Lestaurtinib' of Supplementary Table 1),run:Lestaurtinib_02724_R1,Plate:MR021", "result": 577, "unit": "nM"},
      {"measurement": "potency estimated from few doses", "setting": "GAK; compound concentrations:100 nM and 1000 nM (sheet 'Lestaurtinib' of Supplementary Table 1),run:Lestaurtinib_02724_R2,Plate:MR021", "result": 628, "unit": "nM"},
      {"measurement": "potency estimated from few doses", "setting": "GAK; compound concentrations:100 nM and 1000 nM (sheet 'Lestaurtinib' of Supplementary Table 1),run:Lestaurtinib_02748_R1,Plate:MR024", "result": 455, "unit": "nM"},
      {"measurement": "potency estimated from few doses", "setting": "GAK; compound concentrations:100 nM and 1000 nM (sheet 'Lestaurtinib' of Supplementary Table 1),run:Lestaurtinib_02748_R2,Plate:MR024", "result": 649, "unit": "nM"},
      {"measurement": "potency estimated from few doses", "setting": "GAK; compound concentrations:100 nM and 1000 nM (sheet 'Lestaurtinib' of Supplementary Table 1),run:Lestaurtinib_02748_R3,Plate:MR024", "result": 731, "unit": "nM"},
      {"measurement": "potency estimated from few doses", "setting": "GAK; compound concentrations:100 nM and 1000 nM (sheet 'Lestaurtinib' of Supplementary Table 1),run:Lestaurtinib_02752_R2,Plate:MR025", "result": 637, "unit": "nM"},
      {"measurement": "potency estimated from few doses", "setting": "GAK; compound concentrations:100 nM and 1000 nM (sheet 'Lestaurtinib' of Supplementary Table 1),run:Lestaurtinib_02752_R3,Plate:MR025", "result": 696, "unit": "nM"},
      {"measurement": "potency estimated from few doses", "setting": "GAK; compound concentrations:100 nM and 1000 nM (sheet 'Lestaurtinib' of Supplementary Table 1),run:Lestaurtinib_02766_R1,Plate:MR027", "result": 591, "unit": "nM"},
      {"measurement": "potency estimated from few doses", "setting": "GAK; compound concentrations:100 nM and 1000 nM (sheet 'Lestaurtinib' of Supplementary Table 1),run:Lestaurtinib_02766_R2,Plate:MR027", "result": 36.2, "unit": "nM"},
      {"measurement": "potency estimated from few doses", "setting": "GAK; compound concentrations:100 nM and 1000 nM (sheet 'Lestaurtinib' of Supplementary Table 1),run:Lestaurtinib_02766_R3,Plate:MR027", "result": 762, "unit": "nM"},
      {"measurement": "potency estimated from few doses", "setting": "GAK; compound concentrations:100 nM and 1000 nM (sheet 'Lestaurtinib' of Supplementary Table 1),run:Lestaurtinib_02768_R1,Plate:MR028", "result": 728, "unit": "nM"},
      {"measurement": "potency estimated from few doses", "setting": "GAK; compound concentrations:100 nM and 1000 nM (sheet 'Lestaurtinib' of Supplementary Table 1),run:Lestaurtinib_02768_R2,Plate:MR028", "result": 752, "unit": "nM"},
      {"measurement": "potency estimated from few doses", "setting": "GAK; compound concentrations:100 nM and 1000 nM (sheet 'Lestaurtinib' of Supplementary Table 1),run:Lestaurtinib_02795_R1,Plate:MR022", "result": 828, "unit": "nM"},
      {"measurement": "potency estimated from few doses", "setting": "GAK; compound concentrations:100 nM and 1000 nM (sheet 'Lestaurtinib' of Supplementary Table 1),run:Lestaurtinib_02802_R1,Plate:MR029", "result": 614, "unit": "nM"},
      {"measurement": "potency estimated from few doses", "setting": "GAK; compound concentrations:100 nM and 1000 nM (sheet 'Lestaurtinib' of Supplementary Table 1),run:Lestaurtinib_02802_R2,Plate:MR029", "result": 635, "unit": "nM"},
      {"measurement": "potency estimated from few doses", "setting": "GAK; compound concentrations:100 nM and 1000 nM (sheet 'Lestaurtinib' of Supplementary Table 1),run:Lestaurtinib_02896_R2,Plate:MR030", "result": 687, "unit": "nM"},
      {"measurement": "potency estimated from few doses", "setting": "GAK; compound concentrations:100 nM and 1000 nM (sheet 'Lestaurtinib' of Supplementary Table 1),run:Lestaurtinib_02896_R3,Plate:MR030", "result": 634, "unit": "nM"},
      {"measurement": "potency estimated from few doses", "setting": "GAK; compound concentrations:100 nM and 1000 nM (sheet 'Lestaurtinib' of Supplementary Table 1),run:Lestaurtinib_03172_R1,Plate:MR031", "result": 665, "unit": "nM"},
      {"measurement": "potency estimated from few doses", "setting": "GAK; compound concentrations:100 nM and 1000 nM (sheet 'Lestaurtinib' of Supplementary Table 1),run:Lestaurtinib_03172_R2,Plate:MR031", "result": 786, "unit": "nM"},
      {"measurement": "potency estimated from few doses", "setting": "GAK; compound concentrations:100 nM and 1000 nM (sheet 'Lestaurtinib' of Supplementary Table 1),run:Lestaurtinib_03172_R3,Plate:MR031", "result": 687, "unit": "nM"},
      {"measurement": "potency estimated from few doses", "setting": "GAK; compound concentrations:100 nM and 1000 nM (sheet 'Lestaurtinib' of Supplementary Table 1),run:Lestaurtinib_03252_R1,Plate:MR032", "result": 707, "unit": "nM"},
      {"measurement": "potency estimated from few doses", "setting": "GAK; compound concentrations:100 nM and 1000 nM (sheet 'Lestaurtinib' of Supplementary Table 1),run:Lestaurtinib_03252_R2,Plate:MR032", "result": 29.5, "unit": "nM"},
      {"measurement": "potency estimated from few doses", "setting": "GAK; compound concentrations:100 nM and 1000 nM (sheet 'Lestaurtinib' of Supplementary Table 1),run:Lestaurtinib_03260_R1,Plate:MR033", "result": 784, "unit": "nM"},
      {"measurement": "potency estimated from few doses", "setting": "GAK; compound concentrations:100 nM and 1000 nM (sheet 'Lestaurtinib' of Supplementary Table 1),run:Lestaurtinib_03260_R2,Plate:MR033", "result": 821, "unit": "nM"},
      {"measurement": "potency estimated from few doses", "setting": "GAK; compound concentrations:100 nM and 1000 nM (sheet 'Lestaurtinib' of Supplementary Table 1),run:Lestaurtinib_03260_R3,Plate:MR033", "result": 793, "unit": "nM"},
      {"measurement": "potency estimated from few doses", "setting": "IKBKE; compound concentrations:100 nM and 1000 nM (sheet 'Lestaurtinib' of Supplementary Table 1),run:Lestaurtinib_02339_R1,Plate:MR001", "result": 861, "unit": "nM"},
      {"measurement": "potency estimated from few doses", "setting": "IKBKE; compound concentrations:100 nM and 1000 nM (sheet 'Lestaurtinib' of Supplementary Table 1),run:Lestaurtinib_02339_R2,Plate:MR001", "result": 585, "unit": "nM"}
    ]}
  ]
}
